The source of these data is PubChem BioAssay (Tox21).

Assay [1] is described as follows: A CellTox Green Cytotoxicity Assay to monitor cytotoxicity in HEK293 cells - 40 hour (AID 1224871). Note: nearly all actives have a fitted effect of over 45% in size. Note: potency is the fitted concentration of half-maximal effect. The method, boiled down:
(§1)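 Read-out: fluorescence of a cell-impermeant cyanine dye staining DNA of dead cells, proportional to cytotoxicity. HEK293, 600 cells/well with reagent, compound (23 nL DMSO) added after 5 h; reads at 0, 8, 16, 24, 32, 40 h.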

A short description of assay [2]: qHTS RealTime-Glo MT Cell Viability Assay in HEK293 cells - 16 hour (AID 1224872). For activity change, negative = cytotoxicity: top concentration of the series differs between compounds. Note: nearly all actives have a fitted effect of over 50% in size. Note: potency is the fitted concentration of half-maximal effect. The method, boiled down: (§2)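 Homogeneous bioluminescent viability format in HEK293 cells (600 cells/well). Following 5 h at 37 C/5% CO2, 23 nL compound was pintooled; the signal was measured repeatedly during 40 h incubation.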
The nature of assay [3]: A CellTox Green Cytotoxicity Assay to monitor cytotoxicity in HEK293 cells - 24 hour (AID 1224875). For activity change: series mostly up to about 77 µM. Note: nearly all actives have a fitted effect of over 45% in size. Note: potency is the fitted concentration of half-maximal effect. The method, boiled down:
as §1

Assay [4] in a line: A CellTox Green Cytotoxicity Assay to monitor cytotoxicity in HepG2 cells - 16 hour (AID 1224876). Note: nearly all actives have a fitted effect of over 45% in size. Note: potency is the fitted concentration of half-maximal effect. The method, boiled down:
(§3)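 HepG2, 600 cells/well premixed w/ CellTox Green; 5 h settle, 37 C/5% CO2; pintool cpd add (DMSO); 37 C, 40 h; fluorescence read at 0, 8, 16, 24, 32, 40 h.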

Assay [5] can be described thus: qHTS RealTime-Glo MT Cell Viability Assay in HepG2 cells - 32 hour (AID 1224877). Note: nearly all actives have a fitted effect of over 55% in size. Note: potency is the fitted concentration of half-maximal effect. The method, boiled down:
(§4)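 Cell number in HepG2 cultures estimated from NanoLuc luminescence generated by metabolic reduction of a prosubstrate by living cells. The homogeneous, nonlytic format allowed repeated reads at 0, 8, 16, 24, 32 and 40 h of compound exposure.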

Assay [6] is described as follows: A CellTox Green Cytotoxicity Assay to monitor cytotoxicity in HepG2 cells - 24 hour (AID 1224878). Note: nearly all actives have a fitted effect of over 45% in size. Note: potency is the fitted concentration of half-maximal effect. The method, boiled down:
as §3

Assay [7] can be described thus: A CellTox Green Cytotoxicity Assay to monitor cytotoxicity in HepG2 cells - 40 hour (AID 1224879). Note: nearly all actives have a fitted effect of over 40% in size. Note: potency is the fitted concentration of half-maximal effect. The procedure, abridged: as §3
A short description of assay [8]: qHTS RealTime-Glo MT Cell Viability Assay in HEK293 cells - 0 hour (AID 1224880). For activity change, negative = cytotoxicity: top concentration of the series differs between compounds. Note: nearly all actives have a fitted effect of over 45% in size. Note: potency is the fitted concentration of half-maximal effect. The method, boiled down:
(§5)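 Luminescence readout at each listed time point; HEK293, 600 cells/well, RealTime-Glo MT reagent added with cells; compounds pinned (23 nL in DMSO) after 5 h at 37 C; continuous culture at 37 C.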

A short description of assay [9]: A CellTox Green Cytotoxicity Assay to monitor cytotoxicity in HepG2 cells - 0 hour (AID 1224882). Note: nearly all actives have a fitted effect of over 35% in size. The procedure, abridged: as §3
Assay [10] can be described thus: A CellTox Green Cytotoxicity Assay to monitor cytotoxicity in HepG2 cells - 32 hour (AID 1224883). Note: nearly all actives have a fitted effect of over 50% in size. Note: potency is the fitted concentration of half-maximal effect. The method, boiled down: as §3
Assay [11] is described as follows: qHTS RealTime-Glo MT Cell Viability Assay in HepG2 cells - 16 hour (AID 1224885). Note: nearly all actives have a fitted effect of over 50% in size. Note: potency is the fitted concentration of half-maximal effect. The procedure, abridged: as §4
The nature of assay [12]: qHTS RealTime-Glo MT Cell Viability Assay in HEK293 cells - 24 hour (AID 1224886). For activity change, negative = cytotoxicity: top concentration of the series differs between compounds. Note: nearly all actives have a fitted effect of over 50% in size. Note: potency is the fitted concentration of half-maximal effect. The procedure, abridged:
as §2

Assay [13] can be described thus: qHTS RealTime-Glo MT Cell Viability Assay in HEK293 cells - 8 hour (AID 1224887). For activity change, negative = cytotoxicity: top concentration of the series differs between compounds. Note: nearly all actives have a fitted effect of over 50% in size. Note: potency is the fitted concentration of half-maximal effect. The method, boiled down: as §5
Assay [14] in a line: qHTS RealTime-Glo MT Cell Viability Assay in HepG2 cells - 0 hour (AID 1224889). Note: nearly all actives have a fitted effect of over 50% in size. Note: potency is the fitted concentration of half-maximal effect. The procedure, abridged: as §4
Assay [15] in a line: A CellTox Green Cytotoxicity Assay to monitor cytotoxicity in HepG2 cells - 8 hour (AID 1224890). Note: nearly all actives have a fitted effect of over 45% in size. Note: potency is the fitted concentration of half-maximal effect. The method, boiled down:
as §3

Assay [16] can be described thus: qHTS RealTime-Glo MT Cell Viability Assay in HEK293 cells - 40 hour (AID 1224874). Note: nearly all actives have a fitted effect of over 50% in size. Note: potency is the fitted concentration of half-maximal effect. The note with it: RealTime-Glo luminescence; max response: hits give low values. The method, boiled down: as §5
Assay [17] in a line: A CellTox Green Cytotoxicity Assay to monitor cytotoxicity in HEK293 cells - 32 hour (AID 1224881). Note: nearly all actives have a fitted effect of over 40% in size. Note: potency is the fitted concentration of half-maximal effect. The procedure, abridged:
as §1

Assay [18] is described as follows: A CellTox Green Cytotoxicity Assay to monitor cytotoxicity in HEK293 cells - 8 hour (AID 1224884). Note: nearly all actives have a fitted effect of over 35% in size. The method, boiled down: as §1
Assay [19] can be described thus: A CellTox Green Cytotoxicity Assay to monitor cytotoxicity in HEK293 cells - 16 hour (AID 1224888). Note: nearly all actives have a fitted effect of over 35% in size. The method, boiled down: as §1
Assay [20] in a line: qHTS RealTime-Glo MT Cell Viability Assay in HepG2 cells - 8 hour (AID 1224873). Note: nearly all actives have a fitted effect of over 55% in size. The procedure, abridged:
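HepG2 cells (600/well) mixed with RealTime-Glo MT reagent, settled 5 h at 37 C/5% CO2 before compound addition. Nonlytic NanoLuc luminescence from viable-cell prosubstrate reduction read repeatedly during 40 h treatment at 37 C.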

Molecules are shown by their SMILES. “And” between values parts separate entries of the source, which are not always exact repeats. Identical values can stand only once. Unmarked numbers belong to inactive results. Inconclusive results are not listed. The source made the active and inactive calls. Calls come from the whole dose curve; as a rule, active = well fitted curve in the direction sought with a large enough effect in the repeat runs; inconclusive = weak or mixed curves; inactive = no such curve, though single readings can be large; an effect the other way counts as inactive or inconclusive.
% is set by controls: 0 for no effect and ±100 for the full control effect.

Regarding `CCN(CC)C(=O)c1cc(S(=O)(=O)Cc2ccccc2)c(N2CCC(c3ccccc3)CC2)cc1N(CC)CCN(C)C`, the Potency in assay [1] is 17.2 µM (active); in [2], 15.3 µM (active); in [3] it was 19.3 µM (active); in assay [4], 17.2 µM (active); in [5] it was 17.2 µM (active); in assay [6] it was 17.2 µM (active). The Potency in [7] was 13.6 µM (active); in assay [10], 15.3 µM (active); in [11], 19.3 µM (active); in [12] it was 13.6 µM (active); in assay [13], 17.2 µM (active); in [15] it was 19.3 µM (active). For the same compound, the Potency result in assay [8], in assay [9] and in assay [14] was “inactive” each time.
`CC/C=C\CCCCCO`: the Potency entry in [1], in [2], in assay [3], in assay [4], in assay [5] and in [8] was “inactive” in each case. In addition, the Potency entry in assay [17], in assay [9], in [18], in assay [11], in assay [12] and in [13] was “inactive” in each case. The Potency entry in [19], in assay [14] and in assay [15] was “inactive” each time. Also, the max response in assay [16] is 9.87%.
Consider `C[C@@H](O)[C@H](N)C(=O)O`, for which the cytotoxicity increase in [1] was -7.08% [at 15.8 µM]; in assay [4] it was 6.33% [at 15.8 µM]; in assay [7] it was 7.81% [at 15.8 µM]; in [17] it was -5.17% [at 15.8 µM]; in assay [10], 4.24% [at 15.8 µM]; in assay [18], -5.26% [at 15.8 µM]. In addition, in [15], the cytotoxicity increase is 6.73% [at 15.8 µM]. Also, the activity change, negative = cytotoxicity in assay [2] is -1.06% [at 15.8 µM]; in assay [8], -2.75% [at 15.8 µM]; in assay [12] it was 0.683% [at 15.8 µM]; in assay [13], -0.878% [at 15.8 µM]; in assay [14], 0.322% [at 15.8 µM]. Also, the activity change in [3] is -4.79% [at 15.8 µM, hits give high values]; in assay [19], -2.81% [at 15.8 µM, hits give high values]. Moreover, the activity change, negative = cytotoxic in [5] was -3.46% [at 15.8 µM]; in assay [11], -0.0796% [at 15.8 µM]. Besides, the cytotoxicity is 5.91% [at 15.8 µM] in [6] and 7.45% [at 15.8 µM] in assay [9].
As for `CC(=O)[C@H]1CC[C@H]2[C@@H]3CCC4=CC(=O)CC[C@]4(C)[C@H]3CC[C@]12C`, the Potency in assay [1] is 24.4 µM (active) and 34.7 µM (active); in [2], 15.4 µM (active) and 19.5 µM (active); in [7], 54.6 µM (active) and 43.6 µM (active); in assay [8] it was 15.4 µM (active) and 19.5 µM (active); in assay [17], 24.4 µM (active) and 34.7 µM (active); in assay [10] it was 49 µM (active). Further, the Potency in [12] is 15.4 µM (active) and 17.4 µM (active); in assay [13] it was 13.7 µM (active); in assay [14], 6.88 µM (active) and 5.49 µM (active). Further, the Potency result in assay [4], in assay [5], in assay [6], in [9], in assay [18] and in assay [19] was “inactive” in each case. Moreover, the Potency result in [15] was “inactive”.
Take `CN(C)CCN1CCN(c2cccc(Cl)c2)C1=O`: the Potency result in assay [1], in [20], in assay [3], in [4], in [5] and in assay [6] was “inactive” throughout. Besides, the Potency entry in assay [7], in [8], in assay [17], in assay [9], in [10] and in [18] was “inactive” throughout. Besides, the Potency result in assay [11], in [19], in assay [14] and in assay [15] was “inactive” in each case.
Take `COCCOc1cc2cc(C(=O)NC3CCN(C(C)C)CC3)n(CC(=O)Nc3ccc(Cl)cn3)c2cn1`: the Potency result in assay [1], in assay [20], in assay [3], in assay [4], in assay [5] and in assay [6] was “inactive” each time. The Potency result in assay [7], in assay [8], in assay [9], in [10], in assay [18] and in [11] was “inactive” in each case. Moreover, the Potency result in [19], in assay [14] and in assay [15] was “inactive” each time.
For the compound `Cc1c2ccccc2c(C)c2c1ccc1ccccc12`, the Potency was 43.6 µM (active) in assay [1]; 43.2 µM (active) and 34.7 µM (active) in [16]; 49 µM (active) in assay [3]; 43.6 µM (active) in assay [17]; 43.2 µM (active) and 21.9 µM (active) in assay [12]. Moreover, the Potency entry in assay [20], in [4], in assay [5], in assay [6], in [7] and in assay [8] was “inactive” each time. The Potency entry in [9], in [10], in assay [18], in assay [11], in [19] and in assay [14] was “inactive” throughout. Further, in assay [15], the Potency result was “inactive”.
